In PubChem BioAssay AID1159580 (chemical genetic matrix, 2015):
Several values for one entry are separate records, joined by “and”; a condition that tells them apart may be missing. Identical values can stand only once. The campaign covered roughly 5,500 compounds. About 2,000 (36%) were called active. About 18% were inconclusive and are not listed. Cut-off read from the data, not from the text of the source: active = normalized growth mostly below about 0.91 (no sharp cut-off); inconclusive = no clear call, values can overlap the other calls; inactive = mostly above about 0.92. The list shows a part of the results.

Experiment: chemical genetic growth profiling, strain panel (AID 1159580);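 note: tested at 20 µM; growth read once vehicle control cultures reached saturation at 30 °C; 1 = growth at the plate median or of vehicle wells; lower values mean less growth of the strain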
Conditions: growth OD

Measured: normalized growth

CC(CCc1ccccc1)NCC(O)c1ccc(O)c(C(N)=O)c1 (stereo not given)
inactive: S. cerevisiae deletion strains, locus YJR075W, strain HOC1, hits give low values 1 | S. cerevisiae deletion strains, locus YKL009W, strain mrt4, hits give low values 1.01 | S. cerevisiae deletion strains, locus YKL068W, hits give low values 1.01 | S. cerevisiae deletion strains, locus YKL085W, strain MDH1 (second series), hits give low values 1.01 | S. cerevisiae deletion strains, locus YKL085W, strain MDH1, hits give low values 1.01 | S. cerevisiae deletion strains, locus YKL160W, strain elf1, hits give low values 1 | S. cerevisiae deletion strains, locus YKL190W, strain CNB1, hits give low values 1 | S. cerevisiae deletion strains, locus YKR001C, strain vps1, hits give low values 1.03 | S. cerevisiae deletion strains, locus YKR026C, strain gcn3, hits give low values 1.01 | S. cerevisiae deletion strains, locus YKR091W, strain srl3, hits give low values 0.997 | S. cerevisiae deletion strains, locus YLL001W, strain dnm1, hits give low values 1 | S. cerevisiae deletion strains, locus YLL026W, hits give low values 1 | S. cerevisiae deletion strains, locus YLL041C, strain sdh2, hits give low values 1 | S. cerevisiae deletion strains, locus YLR027C, strain aat2, hits give low values 0.992 | S. cerevisiae deletion strains, locus YLR039C, strain RIC1, hits give low values 1.05 | S. cerevisiae deletion strains, locus YLR058C, strain SHM2, hits give low values 1 | S. cerevisiae deletion strains, locus YLR102C, strain apc9, hits give low values 1.01 | S. cerevisiae deletion strains, locus YLR113W, strain HOG1, hits give low values 1.08 | S. cerevisiae deletion strains, locus YLR221C, strain rsa3, hits give low values 1.01 | S. cerevisiae deletion strains, locus YLR258W, strain gsy2, hits give low values 1.01 | S. cerevisiae deletion strains, locus YLR262C, strain YPT6 (second series), hits give low values 1.02 | S. cerevisiae deletion strains, locus YLR262C, strain YPT6, hits give low values 1.04 | S. cerevisiae deletion strains, locus YLR268W, strain sec22, hits give low values 1.02 | S. cerevisiae deletion strains, locus YLR320W, strain mms22, hits give low values 1.02 | S. cerevisiae deletion strains, locus YLR330W, strain CHS5, hits give low values 1.01 | S. cerevisiae deletion strains, locus YLR342W, strain FKS1 (second series), hits give low values 1.08 | S. cerevisiae deletion strains, locus YLR342W, strain FKS1, hits give low values 1.01 | S. cerevisiae deletion strains, locus YLR357W, strain rsc2, hits give low values 0.96 | S. cerevisiae deletion strains, locus YLR370C, strain arc18, hits give low values 1 | S. cerevisiae deletion strains, locus YLR371W, strain rom2, hits give low values 1.02 | S. cerevisiae deletion strains, locus YLR384C, strain iki3, hits give low values 1.02 | S. cerevisiae deletion strains, locus YLR418C, strain cdc73, hits give low values 1.06 | S. cerevisiae deletion strains, locus YML016C, strain PPZ1, hits give low values 1.01 | S. cerevisiae deletion strains, locus YML032C, strain rad52, hits give low values 0.996 | S. cerevisiae deletion strains, locus YML120C, strain ndi1, hits give low values 1.01 | S. cerevisiae deletion strains, locus YML124C, strain tub3, hits give low values 1.01 | S. cerevisiae deletion strains, locus YMR058W, strain fet3, hits give low values 1 | S. cerevisiae deletion strains, locus YMR078C, strain ctf18, hits give low values 1.01 | S. cerevisiae deletion strains, locus YMR125W, strain sto1, hits give low values 0.997 | S. cerevisiae deletion strains, locus YMR129W, hits give low values 1.01 | S. cerevisiae deletion strains, locus YMR205C, strain PFK2, hits give low values 1.01 | S. cerevisiae deletion strains, locus YMR223W, strain ubp8, hits give low values 1.04 | S. cerevisiae deletion strains, locus YMR231W, strain pep5, hits give low values 1.01 | S. cerevisiae deletion strains, locus YMR263W, strain SAP30, hits give low values 0.988 | S. cerevisiae deletion strains, locus YMR307W, strain GAS1, hits give low values 1.04 | S. cerevisiae deletion strains, locus YNL067W, strain RPL9B, hits give low values 0.988 | S. cerevisiae deletion strains, locus YNL071W, strain lat1, hits give low values 1 | S. cerevisiae deletion strains, locus YNL153C, strain GIM3, hits give low values 0.979 and 1.02 | S. cerevisiae deletion strains, locus YNL175C, strain NOP13, hits give low values 1.01 | S. cerevisiae deletion strains, locus YNL183C, strain NPR1, hits give low values 0.986 | S. cerevisiae deletion strains, locus YNL197C, strain WHI3, hits give low values 0.999 | S. cerevisiae deletion strains, locus YNL209W, strain ssb2, hits give low values 1.01 | S. cerevisiae deletion strains, locus YNL224C, strain SQS1, hits give low values 1.01 | S. cerevisiae deletion strains, locus YNL233W, strain BNI4, hits give low values 0.994 | S. cerevisiae deletion strains, locus YNL248C, strain rpa49, hits give low values 0.998 | S. cerevisiae deletion strains, locus YNL250W, strain rad50, hits give low values 1.03 | S. cerevisiae deletion strains, locus YNL271C, strain bni1, hits give low values 1.01 | S. cerevisiae deletion strains, locus YNL298W, strain CLA4, hits give low values 1.02 | S. cerevisiae deletion strains, locus YNL307C, strain MCK1, hits give low values 1.03 | S. cerevisiae deletion strains, locus YNL322C, strain KRE1 (second series), hits give low values 0.993 | S. cerevisiae deletion strains, locus YNL322C, strain KRE1, hits give low values 0.998 | S. cerevisiae deletion strains, locus YNR049C, strain mso1, hits give low values 0.999 | S. cerevisiae deletion strains, locus YNR052C, strain pop2, hits give low values 1.02 | S. cerevisiae deletion strains, locus YOL006C, strain TOP1, hits give low values 0.976 | S. cerevisiae deletion strains, locus YOL012C, strain htz1 0.754 | S. cerevisiae deletion strains, locus YOL147C, strain pex11, hits give low values 1.01 | S. cerevisiae deletion strains, locus YOR001W, strain rrp6, hits give low values 1.02 | S. cerevisiae deletion strains, locus YOR061W, strain CKA2, hits give low values 1.01 | S. cerevisiae deletion strains, locus YOR069W, strain VPS5, hits give low values 1 | S. cerevisiae deletion strains, locus YOR070C, strain gyp1, hits give low values 0.996 | S. cerevisiae deletion strains, locus YOR080W, strain dia2, hits give low values 0.999 | S. cerevisiae deletion strains, locus YOR083W, strain WHI5 (second series), hits give low values 1.02 | S. cerevisiae deletion strains, locus YOR083W, strain WHI5, hits give low values 1.01 | S. cerevisiae deletion strains, locus YOR106W, strain vam3, hits give low values 1.02 | S. cerevisiae deletion strains, locus YOR136W, strain idh2, hits give low values 1 | S. cerevisiae deletion strains, locus YOR144C, strain elg1, hits give low values 1.01 | S. cerevisiae deletion strains, locus YOR184W, strain ser1, hits give low values 1.01 | S. cerevisiae deletion strains, locus YOR231W, strain MKK1, hits give low values 1.07 | S. cerevisiae deletion strains, locus YOR265W, strain rbl2, hits give low values 0.992 | S. cerevisiae deletion strains, locus YOR270C, strain vph1, hits give low values 1.04 | S. cerevisiae deletion strains, locus YOR290C, strain snf2, hits give low values 1.03 | S. cerevisiae deletion strains, locus YOR316C, strain cot1, hits give low values 1.02 | S. cerevisiae deletion strains, locus YPL051W, strain arl3, hits give low values 1 | S. cerevisiae deletion strains, locus YPL055C, strain LGE1, hits give low values 0.945 and 0.997 | S. cerevisiae deletion strains, locus YPL078C, strain atp4, hits give low values 1 | S. cerevisiae deletion strains, locus YPL106C, strain sse1, hits give low values 1.01 | S. cerevisiae deletion strains, locus YPL240C, strain hsp82, hits give low values 1.01 | S. cerevisiae deletion strains, locus YPL241C, strain CIN2, hits give low values 1 | S. cerevisiae deletion strains, locus YPL256C, strain CLN2, hits give low values 1.04 | S. cerevisiae deletion strains, locus YPR119W, strain clb2, hits give low values 1.02 | S. cerevisiae deletion strains, locus YPR141C, strain kar3, hits give low values 1.01 | S. cerevisiae deletion strains, locus YPR163C, strain tif3, hits give low values 1.03 | S. cerevisiae deletion strains, locus YPR167C, strain met16, hits give low values 1.01 | S. cerevisiae deletion strains, strain wtn01, hits give low values 1.03 | S. cerevisiae strains, strain wild type, hits give low values 1
